# Assay results: ChEMBL document CHEMBL1157539, “Thousands of chemical starting points for antimalarial lead identification” (Nature, 2010)
# System: HepG2
# Assay: GSK_TCMDC: Percent inhibition of human HepG2 cell line. Test compounds present at 10uM.
# Assay type: functional
row,Structure (SMILES),Inhibition
1,N#Cc1ccc(NC(=O)NC2CCN(CCCCCNC(=O)/C=C/c3ccc(Cl)c(Cl)c3)CC2)cc1,15%
2,COc1ccc(CN(C)CCOc2ccc(NC(=O)c3cccc4c(=O)c5cc(SC)ccc5[nH]c34)cc2)cc1OC,67%
3,Cc1ccc(S(=O)(=O)NC2CCN(CCNC(=O)Nc3cc(C)nc4ccccc34)C2)cc1 (stereo not drawn),0%
4,NC(=O)COc1c(C2CCN(CCCCNC(=O)c3ccc(-c4ccc(Cl)cc4)c(O)c3)CC2)ccc2c1CCCC2,97%
5,O=C(Nc1ccc(Cl)c(Cl)c1)N(Cc1ccccc1Br)C1CCNCC1,13%
6,CCc1c(C(=O)NC2CCC(N3CCC(c4ccccc4OC)CC3)CC2)[nH]c2ccc(OC)cc12 (stereo not drawn),43%
7,Cl.O=C(Nc1cccc(Cl)c1Cl)N1CCc2cc3nccc(N4CCN5CCC[C@H]5C4)c3cc21,9%
8,CS(=O)(=O)Nc1ccc2c(C3CCN(CCC4CCN(C(=O)/C=C/c5ccc(Cl)c(Cl)c5)CC4)CC3)c[nH]c2c1,35%
9,CNC(=O)C1Cc2c([nH]c3cc(Br)ccc23)C2(CCN(CCc3ccccc3)CC2)N1 (stereo not drawn),10%
10,CC(C)(C)c1ccc(CN2CCCCC(NC(=O)c3cc(-c4cccc(F)c4)cs3)C2)cc1.O=C(O)C(F)(F)F (stereo not drawn),8%
11,CCOc1cc(C)ccc1C1CCN(CCCCNC(=O)c2ccc(-c3ccc(C(F)(F)F)cn3)cc2)CC1.Cl,55%
12,CCC1(CC)N=C(N)N=C(N)C1c1ccc(Cl)c(Cl)c1.Cl (stereo not drawn),0%
13,CN1CCCc2ccc(NC(=O)C=Cc3ccc(-c4ccc(F)cc4F)o3)cc2C1.O=C(O)C(F)(F)F,8%
